The nature of test [1]: qHTS assay for small molecule agonists of retinoid X receptor alpha signaling (AID 588544).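 On activation: 0% = DMSO basal wells and 100% = reference agonist.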 Particulars: HEK293T RXRa-UAS-bla, beta-lactamase reporter, 18 h; 530 nm emission.
Test [2] has as its target Retinoic acid receptor RXR-alpha (Homo sapiens) (UniProt P19793). Described as above. To be noted: HEK293T RXRa-UAS-bla, beta-lactamase reporter, 18 h; series mostly up to 76.7 µM.
Test [3] concerns the target Thyroid hormone receptor beta (Homo sapiens) (UniProt P10828). The test is described as follows: qHTS assay for small molecule agonists of thyroid hormone receptor beta signaling (AID 588545).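 Further: 0% = DMSO only and 100% = 10 nM T3.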 Particulars: TR-UAS-bla GripTite HEK 293, beta-lactamase ratio, agonist mode, 18 h, percent of T3 response, DMSO as zero; series mostly up to 76.7 µM. A digest of the protocol:
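Efficacy and EC50 values derive from Hill fits of qHTS titration data, normalized to 10 nM T3 and DMSO-only wells. HEK 293 reporter cells were stimulated for 18 hrs at 37 C, with beta-lactamase activity measured by CCF4 fluorescence.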
(In general: Quantitative high-throughput screening tests each substance at several concentrations.)

The nature of test [4]: qHTS assay for small molecule antagonists of retinoid X receptor alpha signaling (AID 588546; active means well fitted inhibition curve with a large enough effect in the signal ratio, with a control signal flat, not every such curve was filed as active; the % refers to the signal ratio;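 further: cells stimulated with 9-cis-retinoic acid as agonist; on the % scale 0 is the no-effect control and ±100 the full control effect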). Particulars: HEK293T RXRa-UAS-bla, beta-lactamase ratio, antagonist mode; measured here: W530 green channel, cytotoxicity proxy. Summed up: (§1)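 Beta-lactamase reporter inhibition, read as CCF4 fluorescence ratio (ex 405, em 460/530 nm) after 2 h at RT. HEK293T UAS-bla cells, 2500/well, were stimulated with 9-cis-RA at 500 or 100 nM final alongside test compound for 18 h at 37 C.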

In test [5] the target is Thyroid hormone receptor beta (Homo sapiens) (UniProt P10828). Description: qHTS assay for small molecule antagonists of thyroid hormone receptor beta signaling (AID 588547; active means well fitted inhibition curve with a large enough effect in the signal ratio, with a control signal flat, not every such curve was filed as active; the % refers to the signal ratio;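 further: cells stimulated with 0.4 nM T3 agonist during compound exposure; on the % scale 0 is the no-effect control and ±100 the full control effect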). Particulars: TR-UAS-bla HEK293, beta-lactamase ratio, antagonist mode, 18 h. Summed up: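 Inhibition of T3-driven (0.4nM final) beta-lactamase reporter activity was measured over 0.59 nM to 92 uM compound after 18 h at 37 C. The cells were GripTite HEK293 TR-UAS-bla in charcoal/dextran-stripped serum, with CCF4 ratio read-out and IC50 from Hill fits.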
Chain of Thyroid hormone receptor beta (Homo sapiens) (P10828 whole entry, looked up): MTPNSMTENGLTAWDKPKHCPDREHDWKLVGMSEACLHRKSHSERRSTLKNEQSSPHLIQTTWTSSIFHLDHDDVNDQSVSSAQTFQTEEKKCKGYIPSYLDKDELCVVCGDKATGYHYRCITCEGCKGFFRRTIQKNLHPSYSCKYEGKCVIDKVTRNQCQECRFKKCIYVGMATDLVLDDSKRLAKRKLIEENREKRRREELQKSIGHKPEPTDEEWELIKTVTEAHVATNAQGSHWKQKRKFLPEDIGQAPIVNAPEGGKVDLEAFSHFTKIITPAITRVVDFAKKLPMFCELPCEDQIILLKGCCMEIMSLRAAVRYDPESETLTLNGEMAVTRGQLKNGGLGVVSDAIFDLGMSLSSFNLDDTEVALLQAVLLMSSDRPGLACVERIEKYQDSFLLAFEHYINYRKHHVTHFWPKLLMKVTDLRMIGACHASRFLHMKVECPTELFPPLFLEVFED

The target in test [6] is Voltage-gated inwardly rectifying potassium channel KCNH2 (Homo sapiens) (UniProt Q12809). Description: qHTS Assay for Small Molecule Inhibitors of the Human hERG Channel Activity (AID 588834; active means well fitted curve in the direction sought with a large enough effect; an effect the other way counts as inactive or inconclusive;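 further: top concentration of the series differs between compounds; on the % scale 0 is the no-effect control and ±100 the full control effect; lower thallium flux fluorescence means stronger hERG block; nearly all actives have a fitted effect of over 50% in size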). To be noted: U2OS BacMam hERG, FluxOR thallium flux fluorescence; series mostly up to 92.2 µM. Summed up:
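Thallium serves as surrogate for K+ influx through BacMam-delivered hERG in U2OS cells. Compounds are added for about 10 minutes after dye loading; stimulation buffer then starts flux, monitored kinetically on FDSS.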

The nature of test [7]: qHTS assay for small molecule agonists of the antioxidant response element (ARE) signaling pathway (AID 651741; active means well fitted activation curve with a large enough effect in the signal ratio; the % refers to the signal ratio; further: % of control where 0% means no effect). To be noted: HepG2 ARE-bla reporter, beta-lactamase FRET ratio, 16 h; series mostly up to 96 µM. Summed up: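 Agonist activity is measured as ARE-driven beta-lactamase expression in a stable HepG2 reporter line, using 16 h compound treatment at 37 C and a FRET substrate fluorescence readout after 2 h.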

Test [8] can be described thus: qHTS assay for small molecule activators of the p53 signaling pathway (AID 651743; active means well fitted activation curve with a large enough effect in the signal ratio, not every such curve was filed as active; the % refers to the signal ratio; further: % of control where 0% means no effect). To be noted: HCT-116 p53RE-bla, beta-lactamase FRET ratio, 16 h; stronger effect = higher value. Summed up:
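A beta-lactamase reporter under p53 response element control, stably carried by HCT-116 cells, reported pathway activation. Test compounds were applied for 16 hours at 37 C, and fluorescence was measured 2 hours after adding the B/G FRET substrate.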

Test [9] can be described thus: qHTS assay for small molecule activators of the nuclear factor-kappa B (NF-kB) signaling pathway (AID 651749; active means well fitted activation curve with a large enough effect in the signal ratio; the % refers to the signal ratio; further: % of control where 0% means no effect). To be noted: NF-kB-bla ME-180 cells, beta-lactamase FRET ratio, 16 h; stronger effect = higher value. Summed up:
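FRET-based beta-lactamase detection in ME-180 cells reports NF-kB response-element-driven transcription following overnight (16 hr) compound treatment.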

A short description of test [10]: qHTS assay for small molecule disruptors of the mitochondrial membrane potential - 1 hr assay (AID 651754). Further: on the % scale 0 is the no-effect control and ±100 the full control effect; nearly all actives have a fitted effect of over 35% in size. To be noted: series mostly up to 92.2 µM. Summed up: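 Read-out: dye fluorescence at 490 nm ex/535 nm em (monomers) and 540 nm ex/590 nm em (aggregates) in HepG2 cells. Compound exposure 1 hr at 37C, followed by 30 min dye loading.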
Test [11] in a line: qHTS assay for small molecule disruptors of the mitochondrial membrane potential - 5 hr assay (AID 651755). Further: on the % scale 0 is the no-effect control and ±100 the full control effect; nearly all actives have a fitted effect of over 40% in size. Particulars: JC-1-type ratio dye; series mostly up to 92.2 µM. Summed up: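 Membrane-potential dye readout: red aggregate (540 ex/590 em) versus green monomer (490 ex/535 em) fluorescence after 30 min dye loading, following 5 hr compound exposure at 37C of overnight-plated HepG2 cells.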

Test [12] addresses Tumor necrosis factor (Homo sapiens) (UniProt P01375). Description: qHTS assay to identify small molecules that stimulate Tumor Necrosis Factor-alpha (TNF-alpha) secretion (AID 651757; active means well fitted curve in the direction sought with a large enough effect in the signal ratio; the % refers to the signal ratio; further: 0% is about no effect). Particulars: Human cells, HTRF 665/615 ratio; series mostly up to 92.2 µM. Summed up:
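THP-1 cells, 3000/well; compound 17 hrs, 37 C; add cryptate/XL665 anti-TNF-alpha antibody pair; 3 hr RT; TR-FRET (HTRF) read of secreted TNF-alpha. Quantitative HTS format.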

The nature of test [13]: qHTS assay to identify small molecules that stimulate interleukin-8 (IL-8) secretion (AID 651758; active means well fitted activation curve with a large enough effect in the signal ratio; the % refers to the signal ratio; further: 0% is about no effect). To be noted: HTRF ratio (665/615); series mostly up to 92.2 µM. A digest of the protocol: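 Secreted IL-8 measured homogeneously by TR-FRET (two labelled anti-IL-8 antibodies, 1-3 h at room temperature) after a 16 h, 37 C compound treatment of THP-1 cells at 2000 cells/well.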

Test [14] is described as follows: qHTS assay for environmental chemicals that activate the Aryl hydrocarbon Receptor (AhR) signaling pathway (AID 651777; active means well fitted curve in the direction sought with a large enough effect; an effect the other way counts as inactive or inconclusive; further: % of control where 0% means no effect; nearly all actives have a fitted effect of over 15% in size). Particulars: 1A2-DRE human hepatoma cells, luciferase, 24 h; activation: stronger effect = higher value. A digest of the protocol:
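Luminescence read-out: One-Glo added for 30 min at RT after 24 hr compound treatment (37 C, 5% CO2) of human hepatoma cells expressing a DRE/CYP1A2 promoter–luciferase reporter; increased signal indicates AhR activation.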

For test [15], the target named is Peroxisome proliferator-activated receptor alpha (Homo sapiens) (UniProt Q07869). The test is described as follows: qHTS assay for small molecule agonists of the peroxisome proliferator-activated receptor alpha (PPARalpha) signaling pathway (AID 651778; active means well fitted curve in the direction sought with a large enough effect; an effect the other way counts as inactive or inconclusive; further: % of control where 0% means no effect). To be noted: PathHunter PPARalpha complementation, chemiluminescence, 6 h; stronger effect = higher value. A digest of the protocol: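 Chemiluminescence from complemented enzyme reported PPARalpha activation in cells after 6 hr of compound treatment at 37 C. The detection reagent was incubated for 60 min at room temperature, and compounds were scored as agonists.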
Chain of Peroxisome proliferator-activated receptor alpha (Homo sapiens) (Q07869 whole entry, looked up): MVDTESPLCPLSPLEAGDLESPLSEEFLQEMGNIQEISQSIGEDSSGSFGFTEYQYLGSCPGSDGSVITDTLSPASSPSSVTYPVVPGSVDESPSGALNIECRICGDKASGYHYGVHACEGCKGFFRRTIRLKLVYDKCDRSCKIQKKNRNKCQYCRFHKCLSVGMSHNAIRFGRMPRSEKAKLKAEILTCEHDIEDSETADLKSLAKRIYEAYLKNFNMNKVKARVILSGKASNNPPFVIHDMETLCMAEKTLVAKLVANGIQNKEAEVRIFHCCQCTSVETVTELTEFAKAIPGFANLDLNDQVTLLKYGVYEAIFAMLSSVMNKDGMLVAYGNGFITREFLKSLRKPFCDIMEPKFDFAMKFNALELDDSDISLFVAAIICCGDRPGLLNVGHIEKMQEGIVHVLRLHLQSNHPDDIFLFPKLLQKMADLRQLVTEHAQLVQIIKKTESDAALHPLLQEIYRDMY

Test [16] concerns the target Nuclear receptor ROR-gamma (Homo sapiens) (UniProt P51449). Description: qHTS assay for small molecule antagonists of the retinoid-related orphan receptor gamma (ROR-gamma) signaling pathway (AID 651802; active means well fitted curve in the direction sought with a large enough effect; an effect the other way counts as inactive or inconclusive;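 further: CHO cells with doxycycline-induced ROR-gamma expression; luciferase reporter luminescence driven by ROR response element; on the % scale 0 is the no-effect control and ±100 the full control effect; nearly all actives have a fitted effect of over 60% in size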). To be noted: ROR-gamma antagonist cell reporter assay; series mostly up to 92.2 µM. A digest of the protocol: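 Luciferase read-out: ONE-Glo luminescence after 30 min at room temperature, following 16hr doxycycline induction at 37C, 5% CO2 of CHO cells with TET-inducible ROR and RORE-LUC reporter; decreased luminescence = reduced reporter activity.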

Test [17] can be described thus: qHTS assay for small molecule agonists of the antioxidant response element (ARE) signaling pathway measured by Nrf2-dependant transcriptional activity (AID 720636; active means well fitted curve in the direction sought with a large enough effect in the repeat runs; an effect the other way counts as inactive or inconclusive;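 further: HepG2 cells with an ARE-driven luciferase reporter; % of control where 0% means no effect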). To be noted: ARE-luc HepG2, Nrf2 luciferase reporter, 16 h; series mostly up to 92.4 µM. Summed up: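 HepG2 ARE-luc reporter line, 1% dialyzed FBS; 6 hr attachment at 37 C, compound pinned in, 16 hr at 37 C/5% CO2; ONE-Glo, 30 min RT, luminescence read.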

Test [18] in a line: qHTS assay for small molecule antagonists of the retinoid-related orphan receptor gamma (ROR-gamma) signaling pathway - cell viability counter screen (AID 720652; active means well fitted curve in the direction sought with a large enough effect in the repeat runs; an effect the other way counts as inactive or inconclusive;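 further: CHO reporter cells with doxycycline-induced ROR-gamma expression; compound exposure lasted 16 hr before ATP read; on the % scale 0 is the no-effect control and ±100 the full control effect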). Particulars: RORgamma reporter cell line viability counter screen; series mostly up to 92.2 µM. A digest of the protocol:
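CHO RORE-LUC/TET-ROR line, 1,000 cells/well, 37 C 5% CO2 5 hr; cpd or DMSO + doxycycline induction, 16 hr. CellTiter-Glo, 30 min RT, luminescence = ATP content.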

The target of test [19] is Retinoic acid receptor RXR-alpha (Homo sapiens) (UniProt P19793). The test is described as follows: qHTS assay for small molecule antagonists of retinoid X receptor alpha signaling (AID 588546).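 Further: cells stimulated with 9-cis-retinoic acid as agonist; on the % scale 0 is the no-effect control and ±100 the full control effect.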 To be noted: HEK293T RXRa-UAS-bla, beta-lactamase ratio, antagonist mode. Summed up: as §1
Chain of Retinoic acid receptor RXR-alpha (Homo sapiens) (P19793 whole entry, looked up): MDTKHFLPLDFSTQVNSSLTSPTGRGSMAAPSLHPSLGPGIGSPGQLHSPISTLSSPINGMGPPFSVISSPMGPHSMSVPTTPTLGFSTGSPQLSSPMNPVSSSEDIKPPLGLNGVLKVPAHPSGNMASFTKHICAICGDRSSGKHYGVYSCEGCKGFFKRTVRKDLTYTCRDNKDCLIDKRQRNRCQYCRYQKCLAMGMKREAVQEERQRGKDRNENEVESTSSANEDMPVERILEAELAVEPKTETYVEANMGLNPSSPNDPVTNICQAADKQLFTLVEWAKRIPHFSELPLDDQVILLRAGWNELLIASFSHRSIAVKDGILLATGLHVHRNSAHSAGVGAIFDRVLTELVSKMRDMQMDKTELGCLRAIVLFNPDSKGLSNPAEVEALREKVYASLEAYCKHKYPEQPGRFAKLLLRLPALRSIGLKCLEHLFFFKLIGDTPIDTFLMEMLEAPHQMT
A short description of test [20]: qHTS assay for small molecule agonists of the antioxidant response element (ARE) signaling pathway measured by Nrf2-dependant transcriptional activity - cell viability counter screen (AID 720653; active means well fitted curve in the direction sought with a large enough effect in the repeat runs; an effect the other way counts as inactive or inconclusive; further: on the % scale 0 is the no-effect control and ±100 the full control effect). Particulars: ARE-bla HepG2 viability, CellTiter-Glo ATP luminescence, 16 h; stronger effect = lower value. Summed up:
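Cytotoxicity counter screen: intracellular ATP quantified by CellTiter-Glo luminescence in the same ARE-bla HepG2 plates, after 16 h compound exposure and a 2 h beta-lactamase substrate step.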

Results filed as inconclusive are left out. Activity calls are given as the source filed them. Unless noted, the call rests on the fitted dose curve.

Chain of Tumor necrosis factor (Homo sapiens) (P01375 whole entry, looked up): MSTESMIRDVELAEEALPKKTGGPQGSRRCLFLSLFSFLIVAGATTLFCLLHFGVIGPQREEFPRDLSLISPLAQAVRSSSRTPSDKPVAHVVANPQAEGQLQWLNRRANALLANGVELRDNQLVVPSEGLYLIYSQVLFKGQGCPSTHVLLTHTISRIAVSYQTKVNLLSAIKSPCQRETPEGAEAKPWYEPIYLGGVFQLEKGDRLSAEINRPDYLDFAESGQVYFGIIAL
Chain of Voltage-gated inwardly rectifying potassium channel KCNH2 (Homo sapiens) (Q12809 whole entry, looked up): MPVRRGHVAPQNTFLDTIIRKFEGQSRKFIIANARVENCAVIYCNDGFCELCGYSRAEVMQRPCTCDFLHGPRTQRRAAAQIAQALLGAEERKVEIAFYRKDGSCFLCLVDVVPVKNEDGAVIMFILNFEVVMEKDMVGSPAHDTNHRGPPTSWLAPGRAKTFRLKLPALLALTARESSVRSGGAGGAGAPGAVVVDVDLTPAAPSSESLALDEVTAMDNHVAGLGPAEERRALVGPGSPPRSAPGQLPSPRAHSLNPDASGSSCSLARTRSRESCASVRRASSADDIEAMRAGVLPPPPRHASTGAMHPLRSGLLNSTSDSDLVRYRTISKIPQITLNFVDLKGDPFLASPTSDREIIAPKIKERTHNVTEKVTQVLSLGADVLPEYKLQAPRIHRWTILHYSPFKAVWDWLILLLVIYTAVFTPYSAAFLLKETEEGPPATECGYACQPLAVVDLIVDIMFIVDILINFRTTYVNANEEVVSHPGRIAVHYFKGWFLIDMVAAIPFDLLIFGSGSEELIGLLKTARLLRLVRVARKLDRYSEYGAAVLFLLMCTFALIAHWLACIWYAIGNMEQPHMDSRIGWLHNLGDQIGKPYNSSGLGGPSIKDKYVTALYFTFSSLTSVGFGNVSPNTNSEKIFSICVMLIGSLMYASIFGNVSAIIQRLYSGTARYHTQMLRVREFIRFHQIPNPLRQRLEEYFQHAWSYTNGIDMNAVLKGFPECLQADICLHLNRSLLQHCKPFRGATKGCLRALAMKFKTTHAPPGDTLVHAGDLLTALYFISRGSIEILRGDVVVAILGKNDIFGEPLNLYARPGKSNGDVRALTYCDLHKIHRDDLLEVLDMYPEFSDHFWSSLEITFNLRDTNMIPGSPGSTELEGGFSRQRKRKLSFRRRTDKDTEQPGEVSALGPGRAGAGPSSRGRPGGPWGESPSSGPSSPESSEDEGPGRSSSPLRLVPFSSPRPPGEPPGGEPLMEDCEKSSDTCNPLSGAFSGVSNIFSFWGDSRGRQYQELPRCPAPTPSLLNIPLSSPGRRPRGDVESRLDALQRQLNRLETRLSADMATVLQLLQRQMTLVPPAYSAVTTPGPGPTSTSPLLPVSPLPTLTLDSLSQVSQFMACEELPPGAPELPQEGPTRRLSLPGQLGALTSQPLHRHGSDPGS
Chain of Nuclear receptor ROR-gamma (Homo sapiens) (P51449 whole entry, looked up): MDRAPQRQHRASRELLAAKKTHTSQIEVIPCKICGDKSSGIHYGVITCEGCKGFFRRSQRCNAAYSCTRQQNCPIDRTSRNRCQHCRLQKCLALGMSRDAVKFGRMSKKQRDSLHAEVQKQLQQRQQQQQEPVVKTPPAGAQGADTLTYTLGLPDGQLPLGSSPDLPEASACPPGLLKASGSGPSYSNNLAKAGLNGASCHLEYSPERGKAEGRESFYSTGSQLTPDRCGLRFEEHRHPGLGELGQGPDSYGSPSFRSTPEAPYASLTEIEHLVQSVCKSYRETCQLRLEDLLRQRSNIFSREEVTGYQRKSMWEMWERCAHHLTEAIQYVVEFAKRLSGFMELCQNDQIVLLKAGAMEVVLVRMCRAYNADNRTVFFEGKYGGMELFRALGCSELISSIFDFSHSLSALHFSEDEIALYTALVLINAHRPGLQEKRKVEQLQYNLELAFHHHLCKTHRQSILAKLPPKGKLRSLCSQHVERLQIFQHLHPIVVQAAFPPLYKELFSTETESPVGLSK

As to `CCOc1ccccc1N`, the max response in test [1] is 0.0722%; in test [4], -5.65%; in test [15] it was -0.0098% (inactive). Besides, the compound was called inactive in test [2], in test [3] and in [17]. Further, in test [5], the activity change % (negative = inhibition) was -11.6% (inactive). Further, the Potency result in test [6], in test [7], in test [10], in test [11], in test [12] and in test [13] was “inactive” each time. The Potency result in test [16] and in test [18] was “inactive” throughout. Further, the figures for the activation in test [8], in test [9] and in [14] were -1.62% (inactive), -1.4% (inactive) and -0.265% (inactive), respectively.
Regarding `CC(=O)Nc1cccc(N)c1`, the max response in test [1] is -8.93%; in test [4], -0.371%; in test [19] it was 6.6% (inactive); in test [15] it was -7.63% (inactive); in test [20], 1.46% (inactive). Further, the compound was called inactive in test [2], in test [3] and in [17]. In addition, the Potency result in [6], in test [10], in [12], in test [16] and in test [18] was “inactive” each time. Also, the values for the activation in test [8], in test [9] and in test [14] were 1.81% (inactive), 0.511% (inactive) and -0.0665% (inactive), respectively.
For the compound `CCc1ccccc1O`, the max response in [1] is -12.3%; in test [4], -5.98%; in test [19] it was 5.77% (inactive); in test [15], -2.08% (inactive); in test [20] it was 4.85% (inactive). Moreover, the compound was called inactive in test [2], in test [3] and in [17]. Also, the Potency entry in test [6], in test [10], in [11], in test [12] and in test [16] was “inactive” each time. In addition, the activation in test [9] is 0.236% (inactive).
On to `O=CNc1ccccc1`, for which the max response in [1] is -8.25%; in test [4] it was 2.83%; in test [19] it was 1.7% (inactive); in test [15], -2.49% (inactive); in test [20] it was -3.88% (inactive). Besides, the compound was classed as inactive in test [2], in test [3] and in test [17]. Further, the Potency entry in [6], in [10], in [12], in test [16] and in test [18] was “inactive” each time. The activation in test [14] was -0.556% (inactive).
As to `Cc1cccc2sc(N)nc12`, the max response in test [1] was -1.76%; in test [4], -5.71%; in [19], 1.45% (inactive); in test [15] it was -1.18% (inactive); in [20], -5.19% (inactive). Also, the compound was called inactive in test [2] and in [3]. Further, the Potency entry in test [6], in test [11], in [12], in [16] and in test [18] was “inactive” in each case. For the same compound, the results for the activation in test [8] and in test [9] were 2.1% (inactive) and 0.512% (inactive), respectively.
For the compound `NC(=O)NC(N)=O`, the max response in [1] was 6.09%; in test [4], -1.82%; in test [15], -2.74% (inactive); in [20], -4.93% (inactive). The result in test [2], in [3] and in test [17] was inactive. The activity change % (negative = inhibition) in [5] is 9.23% (inactive). In addition, the Potency result in [6], in test [7], in [10], in test [12], in test [16] and in test [18] was “inactive” in each case. Moreover, the activation in test [8] is -4.91% (inactive); in [14], 2.56% (inactive).
Turning to `Cc1cc(C2(c3cc(C)c(O)cc3C)OS(=O)(=O)c3ccccc32)c(C)cc1O`, the max response in test [1] was -3.17%; in [4], -12.4%; in test [19], 0.408% (inactive); in test [15], -10.4% (inactive); in [20], -15.6% (inactive). Further, the call in [2], in test [3] and in test [17] was inactive. Further, the Potency entry in [6], in test [10], in test [11], in [16] and in test [18] was “inactive” throughout. Besides, the activation in [8] was -5.82% (inactive).
As to `CC(=O)Nc1ccccc1C`, the max response was -2.35% in test [1], -11.2% in [4], -1.36% (inactive) in test [15] and -6.99% (inactive) in test [20]. For the same compound, the outcome in [2] and in test [3] was inactive. In test [5], the activity change % (negative = inhibition) was 4.18% (inactive). The Potency entry in test [6], in test [7], in test [10], in test [11], in [12] and in test [13] was “inactive” in each case. Besides, the Potency entry in [18] was “inactive”. The values for the activation in test [8], in test [9] and in [14] were 0.555% (inactive), -0.805% (inactive) and -0.35% (inactive), respectively.
